Each structure is given as a SMILES string. Results filed as inconclusive are left out. Active and inactive are the calls of the source. The call rests on the fitted dose curve; in most records, active means well fitted inhibition curve with a large enough effect; inconclusive means small, poorly fitted or top-dose-only effect; inactive means flat fitted curve, though single readings scatter.

In the assay the target is Aldehyde dehydrogenase, mitochondrial (Homo sapiens) (UniProt P05091). Nature of the assay: qHTS for Inhibitors of the Aldehyde Dehydrogenase Family (ALDH2) Primary screen (AID 2061308).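 Further: plate controls were vehicle for no effect and reference inhibitor for full effect; nearly all actives have a fitted effect of over 55% in size.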 As to conditions: ALDH2 enzyme inhibition qHTS, 1536-well; series mostly up to 56 µM; activity change, negative = inhibition: at the top concentration. In general terms: In qHTS, concentration-response curves come from the screen itself.
In the case of `CC1=CC(=O)CC(C)(C)[C@@]1(O)CC[C@@H](C)O[C@@H]1O[C@H](CO)[C@@H](O)[C@H](O)[C@H]1O`, the “activity change, negative = inhibition” value was 5.44% (inactive).
The value for `CC(=O)/C=C/C1(O)C(C)=CC(=O)CC1(C)C` (stereo not given) was -2.02% (inactive); that for `NC(=O)C1=CC2C3C=CC2C(OC3=O)O1` (stereo not given) was -5.25% [at 81.8 µM] (inactive).
As for `Cc1cccc(N(C)C(=S)Oc2ccc3c(c2)CCC3)c1`, the “activity change, negative = inhibition” value was -5.88% (inactive).
The value for `COc1cc(O)cc2c1C(=O)OC(C)C2` (stereo not given) was 27.5% (inactive); that for `CC(C)C1C(OC(=O)/C=C/c2ccccc2)CC2(C)OC2CCC2(C)OC2C1O` (stereo not given) was 5.37% (inactive); that for `CC1=CCC(C(C)(C)O[C@@H]2O[C@H](CO[C@@H]3O[C@@H](C)[C@H](O)[C@@H](O)[C@H]3O)[C@@H](O)[C@H](O)[C@H]2O)CC1` (stereo not given in full) was -4.36% [at 28 µM] (inactive).
As to `CC(CCC1(O)OC2CC3C4CC=C5CC(O[C@@H]6O[C@H](CO)[C@@H](O[C@@H]7O[C@@H](C)[C@H](O)[C@@H](O)[C@H]7O)[C@H](O)[C@H]6O[C@@H]6O[C@@H](C)[C@H](O)[C@@H](O)[C@H]6O)CCC5(C)C4CCC3(C)C2C1C)CO[C@@H]1O[C@H](CO)[C@@H](O)[C@H](O)[C@H]1O` (stereo not given in full), the “activity change, negative = inhibition” value is 2.49% [at 16.9 µM] (inactive).
The value for `CC1=CC(=O)C[C@H]2[C@@H]1CC[C@@H](C)[C@]21CO[C@H](c2ccoc2)C1=O` was 17.5% (inactive); that for `C[C@@H]1O[C@@H](O[C@H]2[C@H](OC(=O)[C@]34CCC(C)(C)C[C@H]3C3=CCC5[C@@]6(C)C[C@@H](O)[C@@H](O)[C@@](C)(CO)C6[C@H](O)C[C@@]5(C)[C@]3(C)CC4)OC[C@H](O)[C@@H]2O)[C@H](O)[C@H](O)[C@H]1O[C@@H]1OC[C@@H](O)[C@H](O[C@H]2O[C@H](C)[C@@H](O)[C@H](O)[C@@H]2O)[C@H]1O` (stereo not given in full) was -2.16% [at 16.9 µM] (inactive).

The values above are taken from PubChem BioAssay (NCATS).
